In ChEMBL document CHEMBL3988442, “University of Dundee, Small-Polar-MMV Screening Library” (2021) one finds Percent Effect data, which are given here for 39 compounds.

This experiment concerns the target AMP-activated protein kinase, AMPK (Homo sapiens) (UniProt P54646+O43741+P54619+Q9UGJ0+Q9Y478+Q13131+Q9UGI9). Put plainly: AMP-dependent Kinase enzyme assay. An in vitro enzyme assay that detects ADP turnover that is directly proportional to AMPK activity. This uses naive AMPK that is activated during the assay with MK-8722. Type of experiment: functional. More on the design: scale not given: direction of the effect not stated beside the values. The settings on record: 30 µM.
Regarding `Cc1ccc2nc(CN3CCCCC3CCN3CCOCC3)cn2c1` (centres undefined), the Percent Effect is 6.28%. The result for `CN1CCC(Nc2ccc(F)cc2OCC(F)(F)F)C1=O` (centres undefined) reads -16.7%; that for `CC(C)c1cc(NC(=O)Cn2cnc3ccccc3c2=O)[nH]n1`, 6.52%; that for `O=C(CNc1ccc(OC2CCOC2)cc1)NCc1ccco1` (centres undefined), 7.98%.

For `CC(C)c1nn(C)c(Cl)c1CNCC(=O)N1CCN(C)CC1`, the Percent Effect is -14.6%.

On to `Nc1cc(-c2c[nH]nc2C2CCN(C(=O)C3CCCC3)C2)ccn1` (centres undefined), for which the Percent Effect is -6.9%.

As for `CC1(C)CC1(C(=O)N1CC(c2cccnc2)C1)c1ccccc1F` (centres undefined), the Percent Effect was -6.17%. The result for `COCCN1C[C@H]2CC[C@@H]1CN(C(=O)CCc1c(C)nn(C)c1C)C2` reads -4.69%; that for `Cc1c(Br)cccc1NC(=O)N(C)CCO`, -2.37%. With `Cc1ccc(-c2noc(C3CCN3C(=O)c3ccc(=O)[nH]n3)n2)s1` (centres undefined), the Percent Effect stood at 19.2%.

`CN(C)C(=O)N1CCN(c2cc(N3CCCC3CO)ncn2)CC1` (centres undefined): the Percent Effect is -3.16%. In the case of `Cc1cnn(CCNCC(=O)N2CCN(c3ccccn3)CC2)c1`, the Percent Effect is -14.7%.

Take `CN(C)c1cccc(C(=O)Nc2cnn(Cc3ccncc3)c2)c1`: the Percent Effect is -4.34%.

Regarding `Cc1nc(CN2CCCC2Cn2ccnc2C(C)C)nc2ccccc12` (centres undefined), the Percent Effect was -10.6%. As to `CCCn1ccnc1-c1cccc(NC(=O)[C@H]2CCC(=O)N2)c1`, the Percent Effect came to 11.3%.

Take `Cc1csc(CCNC(=O)N2CCC(NC(=O)OC(C)(C)C)CC2)n1`: the Percent Effect is -1.4%. `O=C(CC1C=CCC1)N1CCc2ncnc(NCc3ccon3)c2CC1` (centres undefined): the Percent Effect is 21.6%. `Cc1cn[nH]c1C1COCCN1Cc1c[nH]cn1` (centres undefined): the Percent Effect worked out at 8.68%. For the compound `CCC(C(=O)NCCc1coc(-c2ccc(C)cc2)n1)N(C)C` (centres undefined), the Percent Effect is 6.54%. `Cc1nn(C)c2ncnc(NCc3nncn3C3CCCCC3)c12`: the Percent Effect came to 10.1%. In the case of `Cc1cc(C(=O)NCCN2CCCC(C)C2)nn1C(C)(C)C` (centres undefined), the Percent Effect was -4.71%.

`O=C(c1nnn(-c2ccccc2)n1)N(CCO)CCO`: the Percent Effect was 0.534%. The value for `Cc1cc(C(=O)N2CCNC(=O)C2)c(C)n1CC(F)(F)F` was 1.02%. `Cc1c(C(=O)NCC(C)(C)S(C)(=O)=O)cccc1-c1ccccn1`: the Percent Effect was 11.1%. The value for `O=C(NCCn1ccnc1-c1cc2n(n1)CCNC2)c1ccncc1` was 1.13%; that for `CNc1nc(C(=O)N2CCn3nc(C(=O)OC)cc3C2)cs1` was -0.197%; that for `COC(=O)c1ccc(N(C(=O)c2ccncc2)C(C)C)c(C)c1` was -1.62%. The result for `CC(CC(F)(F)F)NCc1ccccc1-n1ccnc1` (centres undefined) reads -3.96%; that for `Cc1cccc(NC(=O)N2CCOCC(CN(C)C)C2)c1C` (centres undefined), -2.2%; that for `OCCN1CCN(Cc2coc(-c3ccccc3Cl)n2)CC1`, -12.1%.

For `NC(=O)C(NC1CCN(CC2CCCCC2)CC1)c1ccccc1` (centres undefined), the Percent Effect was 0.144%.

For `COc1cccc(-c2nc(CNCCc3cccnc3)cs2)c1`, the Percent Effect is -3.62%. The value for `N#Cc1ncn(CC(=O)N2CCCC2c2cccs2)n1` (centres undefined) was -12%. The result for `CN(Cc1cccc(-n2cccn2)c1)Cc1c[nH]cn1` reads -6.63%; that for `CCCC(=O)Nc1cccc([C@H]2C[C@@H](NC(C)=O)CCO2)c1`, 13.7%.

`Cc1noc(C)c1C(=O)N(C)C(C)c1ccc(S(C)(=O)=O)cc1` (centres undefined): the Percent Effect was -2.19%. The result for `O=C(NCC(=O)N1CCCCC1)c1sccc1C1CC1` reads -1.89%; that for `O=C(c1coc(COc2ccccc2F)n1)N1CCC[C@H]1CO`, 8.7%; that for `NC(=O)c1cc(C2CCCN(CCc3ccc4c(c3)CCO4)C2)n[nH]1` (centres undefined), 3.33%.
